Test results from PubChem BioAssay (NCI).
This is part of a sample that, as a whole, favours compounds with a hit. Of some 83,000 tested, about 20% had one in any assay.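 48-hour exposure, single concentration, 96-well plates; percent growth endpoint where 0 means no net growth. Active: below 10.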 Unmarked numbers belong to inactive results. The source made the active and inactive calls.

Tested on: HL-60(TB) leukemia
Experiment: NCI-60 one-dose screen, 48 h (100 = growth as untreated, 0 = no growth, -100 = all killed)
Conditions: 10 µM unless noted

In order of falling growth:
1. O=C1CSc2ccccc2N1  121%
2. CC1CC(O)C2C3(C)CCCC2(COC3=O)C12CCC1(CCOC1=O)O2 (stereo not given)  121%
3. CN1CCN(c2ccc(Nc3c4ccccc4nc4ccccc34)cc2)CC1  119%
4. Cc1cscc(C)c1=S  111%
5. CC(C(=O)n1cc(-c2ccccc2)c(-c2ccccc2)c1)c1ccccc1 (stereo not given)  106%
6. Cc1c(C(=O)NCCC(=O)NO)sc2ncnc(Nc3ccc(NC(=O)Nc4cccc(C(F)(F)F)c4)cc3)c12  105%
7. S=C(N/N=C/c1cc(Cl)cc(Cl)c1)NC12CC3CC(CC(C3)C1)C2  104%
8. COc1ccccc1-n1c(-c2sc(NC(C)=O)nc2C)n[nH]c1=S  101%
9. CCOC(=O)C1CCN(c2ccc(N3C[C@@H](CNCc4ccc(C(=N)N)cc4)OC3=O)cc2)CC1  101%
10. O=C(CN1C(=O)NC2NC(=O)NC21)N/N=C/c1ccc(Cl)cc1Cl (stereo not given)  99.4%
11. COc1ccc(/C=C/C(=O)c2ccc(NC(=O)c3cc4cc5ccccc5nc4s3)cc2)cc1OC  92.5%
12. CC(C)N1CCN(c2ccc(OC[C@H]3CO[C@](Cn4cncn4)(c4ccc(Cl)cc4Cl)O3)cc2)CC1  91.3%
13. CN1CCN=C1c1ccc(NC(=O)c2ccc(C(=O)Nc3ccc(C4=NCCN4C)cc3)cc2)cc1  91.2%
14. O=C(c1c[nH]c2ccccc12)c1n[nH]c(=S)n1-c1cccc(Br)c1  88.8%
15. Cc1ccc(N=Nc2ccccc2)cc1  85.8%
16. Cn1cc(-c2nc(-c3c[nH]c4c(Cl)nccc34)cs2)c2ccccc21  83.3%
17. NC(N)=NC(N)=NCCCc1ccco1  83.1%
18. COc1cc(OC)cc(-c2n/c(=C\c3c(O)[nH]c4ccc(OC)cc34)cc3c2=Nc2ccccc2-3)c1  80%
19. CC(C)(C)c1ccc(OCCOC(=O)CBr)cc1  75.2%
20. Oc1[nH]c2ccc(Cl)cc2c1/C=c1/ccc2c(c1)N=C(c1ccc(C(F)(F)F)cc1)N=2  75.1%
21. CCOC(=O)C1=C(C)NC(C)=C(C(=O)OCC)C1(C)C  69.3%
22. O=c1nc(-c2ccccc2)c2cc(-c3ccc(N4CCOCC4)cc3)ccc2[nH]1  63.5%
23. COc1ccc(-c2nc3sc(C)cn3c2/C=C/C(=O)c2cc(OC)c(OC)c(OC)c2)cc1  55.9%
24. CCOC(=O)Nc1ccc(C(=O)/C=C/c2ccccc2)cc1  45.4%
25. O=C(N/N=c1/ccoc2cccnc12)N1CCN(c2ncccn2)CC1  44.2%
26. COc1cc(-c2nn(-c3ccc(NC(=O)c4cc(Cl)cc(Cl)c4)cc3)cc2-c2ccncc2)ccc1Cl  41%
27. COc1ccc(-c2nc(SC(C)C)nc(NNC(N)=S)c2C#N)cc1  14.3%
28. COc1ccc(Nc2c3ccccc3nc3ccccc23)cc1  12.8%
29. COC(=O)c1ccc2[nH]c(O)c(C(=Nc3ccc(N(C)C(=O)CN4CCN(C)CC4)cc3)c3ccc([N+](=O)[O-])cc3)c2c1  11.6%

With `COc1cc(-c2nn(-c3cccc(NC(=O)c4ccc(Cl)c(C(F)(F)F)c4)c3)cc2-c2ccncc2)ccc1Cl` the growth was 3.23% (active).
For `COC(=O)/C=C1\SC(=Nc2cccc(Cl)c2)N(CCc2c[nH]c3ccccc23)C1=O`, the growth was -37.1% (active).
For `COC(=O)[C@]12CC[C@@H](C)[C@H](C)[C@@H]1C1=CC[C@@H]3[C@@]4(C)C=C(O)C(=O)C(C)=C4CC[C@@]3(C)[C@]1(C)CC2`, the growth was 4.09% (active).
With `O=c1oc2ccc(Br)cc2c(=O)n1-c1ccc(Br)cc1F` the growth was -39.1% (active).
With `CN(C)c1ccc2c(c1)OC(N)=C(C#N)C2c1ccc2c(c1)CCO2` (stereo not given) the growth was -1.56% (active).
In the case of `Cc1c2c(cc[n+]1Cc1ccccc1)c1ccc(OCC3CCCCC3)cc1n2CC1CCCCC1`, the growth is reported as -53.4% (active).
For `COC(=O)c1c2c(c(C)[n+]([O-])c1C)C(=O)C(NCc1ccccc1)=CC2=O`, the growth was -2.98% (active).
With `C=C(C)[C@@H]1CC[C@]2(C(=O)n3ccnc3)CC[C@]3(C)[C@H](CC[C@@H]4[C@@]5(C)CCCNC(C)(C)[C@@H]5CC[C@]43C)[C@@H]12` the growth was -56.2% (active).
In the case of `N#Cc1c(-c2ccccc2)cc(-c2ccccc2)n(CC(=O)NO)c1=O`, the growth is reported as -56.3% (active).
With `O=C1C2CC3C(CC2C(=O)[N]1[Sn]([c]1ccccc1)([c]1ccccc1)[c]1ccccc1)C1(Cl)C(Cl)=C(Cl)C3(Cl)C1(Cl)Cl` (stereo not given) the growth was -58% (active).
`O=[N+]([O-])c1ccc(N/N=C/c2ccccc2O)nc1` was tested, and the growth was 0.837% (active).
